Results filed as inconclusive are left out. A call without a number means that no potency is given here. The source made the active and inactive calls. Calls come from the whole dose curve; as a rule, active = well fitted inhibition curve with a large enough effect; inconclusive = small, poorly fitted or top-dose-only effect; inactive = flat fitted curve, though single readings scatter.
What follows are molecules tested against Calcium and integrin-binding protein 1 (Homo sapiens) (UniProt Q99828) (assay: Primary qHTS for Identification of Calcium Integrin Binding Protein 1 (CIB1) Competitor (AID 1508620;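 note: GST tagged CIB1 binding a fluorescein labelled alphaIIb integrin peptide tracer; top concentration of the series differs between compounds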)). Conditions: CIB1-GST / FITC-alphaIIb peptide fluorescence polarization; series mostly up to 114 µM.
Chain of Calcium and integrin-binding protein 1 (Homo sapiens) (Q99828 whole entry, looked up): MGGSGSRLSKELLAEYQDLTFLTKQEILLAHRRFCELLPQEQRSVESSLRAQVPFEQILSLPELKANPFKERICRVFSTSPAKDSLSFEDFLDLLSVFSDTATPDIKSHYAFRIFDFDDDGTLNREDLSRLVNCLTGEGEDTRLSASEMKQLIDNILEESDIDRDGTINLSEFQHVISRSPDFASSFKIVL
Outline: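 Fluorescence polarization competition: CIB1-GST (1 uM final) preincubated with compound 15 min at room temperature, then FITC-labeled alphaIIb peptide (100 nM final) added for another 15 min. Polarization read at Ex 480/Em 540.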
In the case of Cc1cccc2oc(NC3=NC(c4[nH]ncc4Cl)C4=C(CCCC4=O)N3)nc12 (configuration not stated), the Potency was “inactive”.
With Cc1ccc(CSc2nnc(-c3cccc4ccccc34)o2)cc1 the Potency was “inactive”.
For O=C(NCc1ccccc1)C1CCN(c2nc(-c3ccc(Br)cc3)cs2)CC1, the Potency was “inactive”.
In the case of O=S(=O)(NCc1ccccc1)c1ccc(O)c2ncccc12, the Potency was “inactive”.
Cc1ccccc1C(=O)N1CCc2cc(-c3nc(NC(=O)Cc4ccccc4)sc3C)ccc21 was tested, and the Potency was “inactive”.
Cc1cc(NS(=O)(=O)c2ccc(NC(=O)CCc3ccc(Cl)c(Cl)c3)cc2)no1 was tested, and the Potency was “inactive”.
COc1cccc(CNc2ccc(S(=O)(=O)Nc3cccc4ccncc34)cc2)c1O was tested, and the Potency was “inactive”.
With CC(=O)N1CCCc2cc(S(=O)(=O)Nc3ccc(C)c(C)c3)ccc21 the Potency was “inactive”.
With CCc1ccccc1C(=O)N1CCc2cc(-c3nc(NC(=O)Cc4ccc5c(c4)OCO5)sc3C)ccc21 the Potency was “inactive”.
In the case of COc1ccccc1-c1nnc(SCC#CCOC(=O)c2ccc(F)cc2)o1, the Potency was “inactive”.
For Cc1ccc(-c2ccc(=O)n(CC(=O)NCc3ncc[nH]3)n2)cc1, the Potency was “inactive”.
CS(=O)(=O)c1ccc(C(=O)OCC(=O)N2CCOCC2)cc1[N+](=O)[O-] was tested, and the Potency was “inactive”.
In the case of O=[S+]([O-])(c1ccc2nsnc2c1)N1CCN([S+](=O)([O-])c2c(F)cccc2F)CC1, the Potency was “inactive”.
COc1ccc(C2C3=C(N=CN(CCN4CCOCC4)C3N)Oc3ccccc32)cc1OC (configuration not stated) was tested, and the Potency was “inactive”.
With O=C(Cn1nc(-c2ccc(OC(F)(F)F)cc2)ccc1=O)NCCc1ccccc1 the Potency was “inactive”.
For CN(Cc1cccs1)c1ncnc2ccc(-c3ccc4cnn(C)c4c3)cc12, the Potency was “inactive”.
For CC(C)Oc1ccc(-c2csc(N3CCC(C(N)=O)CC3)n2)cc1, the Potency was “inactive”.
COc1ccc(OC)c(-c2nnc3n2N=C(c2ccccc2OC)CS3)c1 was tested, and the Potency was “inactive”.
O=S(=O)(NN1CCOCC1)c1ccc(Br)cc1 was tested, and the Potency was “inactive”.
CC1=C(C(=O)Nc2ccc(C)cc2)C(c2ccccc2Br)N=C(Nc2nc3ccccc3o2)N1 (configuration not stated) was tested, and the Potency was “inactive”.
In the case of COc1ccc(OC)c(C2=Nn3c(nnc3-c3cccc(OC)c3OC)SC2)c1, the Potency was “inactive”.
For Cc1ccc(OCCn2c(CCNC(=O)c3cccc(C(F)(F)F)c3)nc3ccccc32)cc1, the Potency was “inactive”.
